According to PubChem BioAssay:

assay: MM1S cell viability effects, profiling panel, calcein-AM fluorescence, 48 h, basal (AID 1165); conditions: higher = more signal;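 note: viability of MM1S multiple myeloma cells under basal unstimulated conditions; test concentration not given here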

Row | Structure (SMILES) | z-score
1 | COC(=O)CC=C[C@@H](C)[C@@H](C=NOC[C@@H](C)[C@H](OCc1ccccc1)C(C)C)NS(=O)(=O)c1ccc(C)cc1 | -0.726
2 | COc1cccc([C@H]2Oc3ccc(OC)cc3C(=NO[C@@H](C)c3cc(-c4c(C)cc(C)cc4C)no3)[C@@H]2O)c1 | -1.38
3 | CCN1C(=O)[C@H]2[C@H]3[C@H](O)[C@H](O)CC(=NNC(=O)OCc4ccccc4)[C@H]3CC[C@H]2C1=O | -1.59
4 | CC(=O)OC[C@H]1O[C@H](CCON=C(C)CCN2CCCc3nc(C)c(C)cc32)C=C[C@@H]1OC(C)=O | -1.85
5 | CCOC(=O)[C@H](Cc1ccccc1)NC(=O)CCC1CC(OC(=O)NCc2cccc3ccccc23)CC2(CCCC(COC(=O)NCCOc3ccccc3)O2)O1 (some centres undefined) | 0.992
6 | CC(CCN1CCCc2nc(C)c(C)cc21)=NOC[C@@H](O)COCc1ccco1 | -1.31
7 | CC(CCC(=O)OC[C@H]1O[C@H](C#Cc2ccccc2)C=C[C@@H]1Oc1ccc(C)cc1)=NO[C@H](C)c1cn([C@@H]2COC[C@H]2O)nn1 | -1.57
8 | C[C@H]1C=CCC(=O)OC[C@H](C)C(=O)N2CCC[C@H]2C(=O)OC1 | 0.391
9 | CC(=O)OC[C@H]1O[C@@H](ON=C2[C@H]3CCn4c(=O)n(-c5ccccc5)c(=O)n4[C@H]3[C@H](O)[C@@H]3O[C@H]23)[C@H](OC(C)=O)[C@@H](OC(C)=O)[C@@H]1OC(C)=O | -0.0928
10 | C[C@@H](c1ccccc1)N1C(=O)[C@H]2[C@H]3[C@H](O)[C@H](O)CC(=NNC(=O)OCc4ccccc4)[C@@H]3CC[C@H]2C1=O | 0.399
11 | CCOC(=O)CCN1C(=O)[C@H]2[C@H]3[C@H](O)[C@H](O)CC(=NNC(=O)OCC)[C@H]3CC[C@H]2C1=O | -2.14
12 | O=C1[C@H]2[C@H]3[C@H](O)[C@H](O)CC(=NOC[C@@H](O)COCc4ccco4)[C@@H]3CC[C@H]2C(=O)N1C1CCCCC1 | 0.0224
13 | CC(=O)OC[C@H]1O[C@H](CCON=C(C)C)C=C[C@@H]1OC(C)=O | -0.719
14 | COC(=O)[C@@H]1CC[C@H](C)[C@@H](c2ccc(C)cc2)N1C(=O)c1ccc(C=NOC[C@H]2O[C@H](c3ccccc3)C=C[C@@H]2Oc2ccc(OC)cc2)cc1 | 0.248
15 | C=C(C)C(=O)OC[C@H]1CN2[C@@H](CC[C@@H](C)[C@@H]2c2ccc(Br)cc2)C(=O)O1 | 0.244
16 | CCOC(=O)[C@H](Cc1ccccc1)NC(=O)CCC1CC(OC(=O)NCc2cccc3ccccc23)CC2(CCCC(COC(=O)NCCc3ccccc3OC)O2)O1 (some centres undefined) | -0.123
17 | CCOC(=O)[C@H](CC(C)C)NC(=O)CCC1CC(OC(=O)NCc2ccc3c(c2)OCO3)CC2(CCCC(COC(=O)NCCC(C)C)O2)O1 (some centres undefined) | 0.473
18 | CC(C)CON=C1C[C@@H](O)[C@@H](O)[C@@H]2[C@@H]3C(=O)N(C(C)(C)C)C(=O)[C@@H]3CC[C@@H]12 | 0.086
19 | COc1ccc(O[C@H]2C=C[C@@H](c3ccccc3)O[C@@H]2COC(=O)CCC(C)=NOC[C@@H](O)COCc2ccco2)cc1 | -1.89
20 | CC(C)(C)N1C(=O)[C@H]2[C@H]3[C@H](O)[C@H](O)CC(=NOC[C@@H](O)COCc4ccco4)[C@@H]3CC[C@H]2C1=O | 0.268
21 | CC(CCN1CCCCc2nc(C)c(C)cc21)=NO[C@@H](C)c1cc(-c2c(C)cc(C)cc2C)no1 | -2.9
22 | COC(=O)[C@H](C)NC(=O)CC=C[C@@H](C)[C@@H]1C=C[C@H](O)[C@@H](CO)O1 | 0.203
23 | CCN1C(=O)[C@H]2[C@H]3[C@H](O)[C@H](O)CC(=NOC[C@@H](O)COCc4ccco4)[C@H]3CC[C@H]2C1=O | 0.133
24 | O=C1[C@H]2[C@H]3[C@H](O)[C@H](O)CC(=NOC[C@@H](O)COCc4ccco4)[C@@H]3CC[C@H]2C(=O)N1Cc1ccc2c(c1)OCO2 | 0.477
25 | Cc1ccc(S(=O)(=O)N[C@@H]2COC(=O)CC=C[C@@H](C)[C@H](NS(=O)(=O)c3ccc(C)cc3)COC(=O)[C@H](C)NC(=O)CC=C[C@H]2C)cc1 | -0.987
26 | COC(=O)CC=C1c2ccccc2[C@H](OC)[C@H]1C | -0.458
27 | CCN(CC)CC(O)CN1CCCCc2nc(C)c(C)cc21 (centres undefined) | 0.288
28 | CC(C)CON=C1C[C@@H](O)[C@@H](O)[C@@H]2[C@@H]3C(=O)N(Cc4ccccc4)C(=O)[C@@H]3CC[C@H]12 | 0.825
29 | COc1ccc(OC[C@H]2CN3[C@@H](CC[C@@H](C)[C@@H]3c3ccc(Br)cc3)C(=O)O2)cc1 | 0.829
